Measured values from PubChem BioAssay.
“And” between values parts separate entries of the source, which are not always exact repeats. Equal entries are not always repeated.

Columns and labels:
[1] = test system: Botulinum neurotoxin type F light chain protease (Clostridium botulinum); experiment: Botulinum neurotoxin type F light chain protease inhibition, multiplex microsphere flow cytometry, validation set (AID 588459); settings: multiplex microsphere protease substrate cleavage assay, at 10 µM, active compounds read high
[2] = biological target: Botulinum neurotoxin type A (Clostridium botulinum) (UniProt P0DPI0); experiment: BoNT/A light chain protease inhibitors, biochemical, multiplex microsphere flow cytometry, validation set (AID 588460); settings: at 10 µM, active compounds read high
[3] = biological target: Lethal factor (Bacillus anthracis) (UniProt P15917); experiment: Lethal factor protease inhibitors, Bacillus anthracis, multiplex microsphere cleavage assay, validation set (AID 588461); settings: flow cytometry, at 10 µM, active compounds read high

Measured: inhibition

Chain of Botulinum neurotoxin type A (Clostridium botulinum) (P0DPI0 whole entry, looked up): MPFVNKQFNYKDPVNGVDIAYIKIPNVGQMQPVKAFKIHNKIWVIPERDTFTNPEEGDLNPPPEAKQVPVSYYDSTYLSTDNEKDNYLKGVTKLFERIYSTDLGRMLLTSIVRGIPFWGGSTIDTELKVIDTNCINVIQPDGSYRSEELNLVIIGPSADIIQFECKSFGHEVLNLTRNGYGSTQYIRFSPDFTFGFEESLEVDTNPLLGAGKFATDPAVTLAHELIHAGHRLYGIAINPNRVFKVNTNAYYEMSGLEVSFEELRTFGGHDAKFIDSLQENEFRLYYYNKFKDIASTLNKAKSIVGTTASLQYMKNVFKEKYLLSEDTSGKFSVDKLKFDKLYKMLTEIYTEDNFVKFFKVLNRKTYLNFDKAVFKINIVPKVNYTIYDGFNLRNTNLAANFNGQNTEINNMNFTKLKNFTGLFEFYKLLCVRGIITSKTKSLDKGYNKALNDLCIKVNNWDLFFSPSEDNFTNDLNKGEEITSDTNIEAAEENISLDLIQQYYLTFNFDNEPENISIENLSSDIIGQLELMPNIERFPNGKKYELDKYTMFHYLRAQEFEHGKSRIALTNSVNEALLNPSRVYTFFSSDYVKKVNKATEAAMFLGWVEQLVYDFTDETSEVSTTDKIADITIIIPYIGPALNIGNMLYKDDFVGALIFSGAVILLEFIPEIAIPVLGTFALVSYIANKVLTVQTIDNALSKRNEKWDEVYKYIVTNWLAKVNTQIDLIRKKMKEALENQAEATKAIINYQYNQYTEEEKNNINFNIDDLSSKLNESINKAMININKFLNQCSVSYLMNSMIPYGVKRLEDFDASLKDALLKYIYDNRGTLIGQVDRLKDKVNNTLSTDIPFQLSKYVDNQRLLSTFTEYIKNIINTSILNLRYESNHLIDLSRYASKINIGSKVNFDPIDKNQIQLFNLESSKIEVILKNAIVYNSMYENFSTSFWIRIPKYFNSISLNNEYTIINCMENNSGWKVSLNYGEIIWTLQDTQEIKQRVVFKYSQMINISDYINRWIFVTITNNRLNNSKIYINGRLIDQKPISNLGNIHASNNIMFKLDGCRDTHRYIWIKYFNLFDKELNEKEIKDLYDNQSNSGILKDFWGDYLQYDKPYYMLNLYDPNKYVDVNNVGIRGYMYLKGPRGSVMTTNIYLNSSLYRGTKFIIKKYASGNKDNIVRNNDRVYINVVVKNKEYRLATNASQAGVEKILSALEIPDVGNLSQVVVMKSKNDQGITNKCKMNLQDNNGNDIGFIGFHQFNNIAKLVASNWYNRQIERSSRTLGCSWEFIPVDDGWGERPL
Chain of Lethal factor (Bacillus anthracis) (P15917 whole entry, looked up): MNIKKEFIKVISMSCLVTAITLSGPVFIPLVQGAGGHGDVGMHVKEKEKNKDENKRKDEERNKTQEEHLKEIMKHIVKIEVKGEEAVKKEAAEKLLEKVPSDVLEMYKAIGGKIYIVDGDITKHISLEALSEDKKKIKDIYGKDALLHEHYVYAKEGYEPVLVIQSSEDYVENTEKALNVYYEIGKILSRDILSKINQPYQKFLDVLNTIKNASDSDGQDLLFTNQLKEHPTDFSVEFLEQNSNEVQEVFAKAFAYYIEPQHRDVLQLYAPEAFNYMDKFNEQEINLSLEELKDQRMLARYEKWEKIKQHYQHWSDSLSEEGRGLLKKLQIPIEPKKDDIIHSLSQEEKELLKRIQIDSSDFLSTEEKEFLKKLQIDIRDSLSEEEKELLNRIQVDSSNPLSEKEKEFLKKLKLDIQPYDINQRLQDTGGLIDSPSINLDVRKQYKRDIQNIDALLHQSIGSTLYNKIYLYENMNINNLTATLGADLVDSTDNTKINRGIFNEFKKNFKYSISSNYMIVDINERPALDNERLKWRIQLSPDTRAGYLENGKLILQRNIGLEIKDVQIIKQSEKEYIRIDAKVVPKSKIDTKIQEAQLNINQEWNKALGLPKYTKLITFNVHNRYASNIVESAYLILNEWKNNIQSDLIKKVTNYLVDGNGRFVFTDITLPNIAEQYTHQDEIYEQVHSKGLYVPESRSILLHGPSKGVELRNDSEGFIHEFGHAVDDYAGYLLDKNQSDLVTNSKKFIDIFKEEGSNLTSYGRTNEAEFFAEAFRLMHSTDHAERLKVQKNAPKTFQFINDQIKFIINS

c1ccc(CN(CC2=NCCN2)c2ccccc2)cc1
inactive: [1] 5.3% and 2.2% | [2] 1.1% and 0.4% | [3] -3.2% and 1.4%

Cc1ccccc1OCC(O)CN1CCN(C)CC1 (stereo not given)
inactive: [1] 1% | [2] -0.4% | [3] -2.2%

CC1(C)Cc2ccccc2C(C(Cc2ccccc2)C(N)=O)=N1 (stereo not given)
inactive: [1] 0.5% | [2] 1.1% | [3] -3.2%

CCOc1ccc(C(=O)/C=C/c2cc(OC)c(OC)c(OC)c2)cc1
inactive: [1] 0.5% | [2] -0.5% | [3] 4.5%

Cc1ccc(S(=O)(=O)N2CCC(C(=O)N[C@@H](C)C(=O)NC3CCS(=O)(=O)C3)CC2)cc1 (stereo not given in full)
inactive: [1] 2.1% | [2] 1.5% | [3] 11.8%

COc1ccc(NC(=O)C2C(=O)N(CCO)C3(C)CC2c2ccccc2O3)cc1 (stereo not given)
inactive: [1] 0.1% | [2] 1.3% | [3] -1.3%

N/C(=N\OS(=O)(=O)c1ccc2ccccc2c1)c1cccnc1
inactive: [1] -1.4% | [2] -0.9% | [3] 0.2%

CC1CCN(CCOCCOc2ccccc2Br)CC1
inactive: [1] 1.2% | [2] 0.3% | [3] 3.9%

CN(C)CCC(c1ccc(Br)cc1)c1ccccn1 (stereo not given)
inactive: [1] 1.3% | [2] -0.7% | [3] -8.1%

O=C(O)C1CSC(c2ccc3c(c2)OCO3)N1 (stereo not given)
inactive: [1] 3.1% | [2] 1.1% | [3] -0.7%
